The list is not random: actives were taken first. Their share in the collection is about 11%.
FLuc inh-1 – inhibitors of firefly (Photinus pyralis) luciferase. purified P. pyralis luciferase, luminescence, biochemical. Potency, µM (highest dose often 115 µM), most hits filed as inhibitors. actives 2.5% (n = 76,000). AID 1347043; note: % is set by controls: 0 for no effect and ±100 for the full control effect; nearly all actives have a fitted effect of over 65% in size
Target sequence (P08659 whole entry, looked up): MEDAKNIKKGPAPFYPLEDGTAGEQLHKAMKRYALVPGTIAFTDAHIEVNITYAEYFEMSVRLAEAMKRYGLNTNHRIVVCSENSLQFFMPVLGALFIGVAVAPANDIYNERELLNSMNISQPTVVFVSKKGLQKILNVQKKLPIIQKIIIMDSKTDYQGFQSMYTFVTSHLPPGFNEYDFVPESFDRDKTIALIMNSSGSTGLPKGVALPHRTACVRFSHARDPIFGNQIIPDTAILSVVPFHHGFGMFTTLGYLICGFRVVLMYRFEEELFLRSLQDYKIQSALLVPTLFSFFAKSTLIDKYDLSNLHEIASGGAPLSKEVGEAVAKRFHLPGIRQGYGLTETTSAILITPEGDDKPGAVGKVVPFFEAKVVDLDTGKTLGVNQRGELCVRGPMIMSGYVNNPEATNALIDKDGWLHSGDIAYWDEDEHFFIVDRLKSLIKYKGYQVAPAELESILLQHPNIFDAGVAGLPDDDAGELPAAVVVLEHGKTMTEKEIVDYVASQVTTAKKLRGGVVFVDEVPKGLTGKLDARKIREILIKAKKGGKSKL
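Purified 10nM P. pyralis luciferase with 10uM D-luciferin and 10uM ATP in 50mM Tris acetate pH 7.5, 10mM Mg acetate, 0.01% Tween-20, 0.05% BSA. qHTS titration; luminescence read by CCD imager.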
NIH3T3 tox – cytotoxic compounds in NIH 3T3 cells | NIH 3T3 viability, CellTiter-Glo ATP luminescence, 48-72 h | Potency, µM (titrated, usually from 96.7 µM), for inactives: at the highest dose activity change, negative = cytotoxicity, most hits filed as inhibitors | actives 4.3% (n = 94,000); note: % is set by controls: 0 for no effect and ±100 for the full control effect; nearly all actives have a fitted effect of over 55% in size
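Viability of NIH 3T3 cells after 48 or 72 hr compound treatment at 37 °C was assessed by CellTiter-Glo, with luminescence imaged following a 10 min room-temperature step.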
NPR1 antag – antagonists of human natriuretic peptide receptor Npr1; HEK293 hNpr1 GloSensor cGMP, ANP-stimulated luminescence; Potency, µM (series often up to 46.3 µM), without a hit: at the top dose activity change, negative = inhibition, usual class: inhibitors; actives 1.6% (n = 76,000); AID 1347048; calls by dose curve; note: % is set by controls: 0 for no effect and ±100 for the full control effect; nearly all actives have a fitted effect of over 60% in size
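Compound pre-incubated 30 min at room temperature on GloSensor-loaded HEK293 cells stably carrying hNpr1 and the pGS-40F cGMP biosensor. Stimulation uses hNppA at 0.1 nM final; luminescence is taken at baseline and 20 min post-agonist.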
HEK293 tox – kills HEK 293 cells. HEK 293 viability, ATP luminescence (CellTiter-Glo), 48-72 h. Potency, µM (doses to about 115 µM), for the others: at the top dose activity change, negative = cytotoxicity, most hits filed as inhibitors. actives 6.6% (n = 94,000). AID 1345083; note: % is set by controls: 0 for no effect and ±100 for the full control effect; nearly all actives have a fitted effect of over 60% in size
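Cytotoxicity was scored by loss of ATP-coupled luminescence (CellTiter-Glo) in HEK 293 cells. Compound treatment ran 48 or 72 hr at 37 degree Celsius, 5% CO2, 95% humidity.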
FLuc SDR -ATP – firefly luciferase binding stabilization, ATP absent; shares compounds with FLuc inh-1; Purified FLuc-C-HiBiT, Nano-Glo HiBiT luminescence, no ATP; Potency, µM (titrated, usually from 32.7 µM), for inactives: at the highest dose activation (signal gain), actives largely listed as activators; actives 7.8% (n = 1,300); note: nearly all actives have a fitted effect of over 55% in size
FLuc SDR ATP – firefly luciferase binding stabilization, ATP added; shares compounds with FLuc inh-1; purified FLuc-C-HiBiT + ATP, HiBiT complementation luminescence; Potency, µM (highest dose often 32.7 µM), for the others: top-dose activation (gain of signal), usual class: activators; actives 8.7% (n = 1,300); AID 1963319;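 note: signal reports ligand binding via conformational change of the enzyme rather than luciferase catalysis; % of control where 0% means no effect; nearly all actives have a fitted effect of over 55% in size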
FLuc inh-2 – blocks firefly luciferase enzymatic activity. shares compounds with FLuc inh-1. purified FLuc-C-HiBiT enzyme, luciferin luminescence. Potency, µM (titrated, usually from 32.7 µM), without a hit: at the top dose activity change, negative = inhibition, usual class: inhibitors. actives 42% (n = 1,300); note: % is set by controls: 0 for no effect and ±100 for the full control effect; nearly all actives have a fitted effect of over 70% in size
Active calls of the source: *; i = inactive; u = inconclusive; x = not tested or not shown; [ ] = dose if it differs, or a comment. Unless noted, calls come from the whole dose curve; as a rule, active = well fitted curve in the direction sought with a large enough effect; inconclusive = small, poorly fitted or top-dose-only effect, or another doubt; inactive = no such curve, though single readings can be large; an effect the other way counts as inactive or inconclusive. Potency is the fitted concentration of half-maximal effect.

SMILES	FLuc inh-1	NIH3T3 tox	NPR1 antag	HEK293 tox	FLuc SDR -ATP	FLuc SDR ATP	FLuc inh-2
Cc1cc(CNC(=O)C2CCCCn3nnnc32)c2[nH]c(-c3ccccc3)c(C)c2c1 (stereo not drawn)	8.9µM*	35µM*	-11%	25µM*	18%	14%	u
O=C(Nc1ccc2c(c1)OCCO2)N1CCC(c2nc(C3CCOCC3)no2)CC1	10µM*	-18%	1%	-4%	19%	15%	u
O=C(Nc1cccc2ccccc12)O[C@@H]1CO[C@H]2[C@@H]1OC[C@@H]2NC(=O)N1CCOCC1	i	-21%[174 µM]	1%[70.6 µM]	u	x	x	x
CC(=O)N1CCN(Cc2ccccc2-c2cccnc2)CC1	x	-13%[138 µM]	x	-1%[172 µM]	x	x	x
Cc1c(CN2CCOc3c(O)cc(-c4nc5ccccc5s4)cc3C2)cnn1C	x	x	x	x	13%	9%	-5%
COc1ccc(-c2noc(Nc3ccc4c(c3)OCCO4)n2)cc1	0.89µM*	1%	u	-4%	u	u	1.6µM*
COc1ccccc1Nc1ccnc(N2CCC(C(=O)N3CCOCC3)CC2)n1	x	u	x	2%	x	x	x
CC1CCCN(C(=O)c2cc3ccc4cccnc4c3[nH]2)C1 (stereo not drawn)	x	x	x	x	3.9µM*	2.5µM*	0.56µM*
O=C1C(N2CCN(S(=O)(=O)Cc3ccccc3F)CC2)CCN1CCc1ccccc1 (stereo not drawn)	i	-26%	4%	u	x	x	x
CCC1(C2CCN(C(=O)CCCc3ccccc3)CC2)NC(=O)N(CCc2scnc2C)C1=O (stereo not drawn)	i	-6%	3%	3%	x	x	x
CC(C)CCNC(=O)c1ccc(CN2C(=O)NC3(CCOCC3)C2=O)cc1	i	-8%	0%	-7%	x	x	x
COc1ccc(NC(=O)Nc2cccc(-c3ccc(N4CCOCC4)nn3)c2)cc1Cl	0.63µM*	u	13µM*	22µM*	u	u	1.2µM*
COc1ccc(Nc2cc(C(=O)NC3CCC(C)CC3)c3ccccc3n2)cc1OC (stereo not drawn)	x	x	x	x	21%	13%	-4%
COc1cccc(CN2CCNc3cc(Nc4cccnc4)ncc3C2)c1	11µM*	u	0%[70.6 µM]	u	32%[49.3 µM]	15%[49.3 µM]	u
Cc1ccc(-c2nc(C(=O)N3CCN(c4cc(C)ccc4C)CC3)no2)cc1	i	u	-14%	u	x	x	x
CC1CCCN(c2ncnc3c2cnn3-c2ccccc2)C1 (stereo not drawn)	x	x	x	x	2.5µM*	u	0.44µM*
N#Cc1ccc2nc(CO[C@H]3CN(Cc4ccccc4F)C[C@H]3F)[nH]c2c1	i	u	-23%[70.6 µM]	u	x	x	x
COc1ccccc1-c1nc(-c2cccc(C(=O)O)c2)no1	x	x	x	x	8.8µM*	0.007µM*	0.0062µM*
CCN1CCN(Cc2cc3ccc(C)cc3nc2-c2ccc(OC)c(OC)c2)CC1	i	-28%	-8%	u	x	x	x
O=C(NCCc1cccs1)c1cccc2c1CCN2C(=O)Nc1ccc(F)cc1	1.3µM*	u	u	u	20%	1.4µM*	0.79µM*
Cc1ccc(C2=CC(c3ccccc3C)n3c(nc4ccccc43)N2)cc1 (stereo not drawn)	x	x	x	x	u	u	4.4µM*
Cc1nn2c(c1-c1ccccc1C(C)C)N(C(=O)CCc1cccnc1)CCC2	i	u	-25%[70.6 µM]	-24%[172 µM]	x	x	x
O=C(NCc1ccc(F)cc1)c1nc(-c2cccc(C(F)(F)F)c2)c2cnccn12	i	-23%	0%	u	x	x	x
COc1ccccc1-c1cccc(C(=O)N2CCC[C@H]2C(=O)NC(C)C)c1	x	-31%	x	-4%	x	x	x
O=C(Nc1cccnc1)c1cc(-c2ccc(Cl)cc2)on1	x	x	x	x	15%	14%	u
SMILES	FLuc inh-1	NIH3T3 tox	NPR1 antag	HEK293 tox	FLuc SDR -ATP	FLuc SDR ATP	FLuc inh-2
Clc1ccc(-n2ncc3c(NC4CCCC4)ncnc32)cc1	x	x	x	x	u	u	1.2µM*
O=C(Nc1ccccc1-c1nc2ccccc2s1)c1ccccc1F	x	x	x	x	10%	9%	-6%
O=C(Nc1cnc(-c2ccc(Cl)cc2)nc1)C1CCC1	0.28µM*	-1%	5.6µM*	2%	u	u	1.2µM*
COCCN(C)C(=O)c1ccc2c(c1)C1(CCN(C)C1)CN2CC1CC1 (stereo not drawn)	i	u	0%[70.6 µM]	-17%[172 µM]	x	x	x
O=C1[C@@H]2C[C@@H](CN2Cc2ccccn2)Oc2ccccc2N1Cc1ccccc1	i	u	u	u	x	x	x
CC(=O)Nc1ccc(CN2CCN(Cc3ccccc3)C(CCO)C2)cc1 (stereo not drawn)	i	-13%	0%	-16%	x	x	x
CCNC(=O)N[C@@H]1C=C[C@@H](c2c(C)nn(-c3ccc(C(F)(F)F)cc3)c2C)C1	1.6µM*	u	25µM*	22µM*	25%[49.3 µM]	u	14µM*
O=C(NCc1ccccc1F)C1c2ccccc2C(=O)N(Cc2ccccc2)C12CCCC2 (stereo not drawn)	i	u	-14%	u	x	x	x
COCC(=O)N1CCN(CC(=O)NCc2cccs2)[C@H]2CS(=O)(=O)C[C@H]21	i	-16%	-1%	4%	x	x	x
O=C(NCc1cccs1)C1CCCN(c2nc3ncccc3o2)C1 (stereo not drawn)	i	-17%[138 µM]	0%[70.6 µM]	-11%[172 µM]	x	x	x
COc1ccc(-c2nc(C)c(CCNC(=O)c3cccs3)s2)cc1	x	x	x	x	24%	17%	u
Cc1c(-c2ccccc2F)[nH]c2ccc(CNC(=O)CCc3cnccn3)cc12	u	u	-4%	u	x	x	x
O=C(Nc1nn(-c2cccc(F)c2)c2cccc(N3CCOCC3)c12)C1CCC1	7.9µM*	u	u	45µM*	u	11%	u
COc1ccccc1-c1ccnc(N[C@H]2CO[C@H]3[C@@H]2OC[C@@H]3NS(=O)(=O)c2ccc(NC(C)=O)cc2)n1	i	u	u	u	x	x	x
COc1ccc(C2Cn3cnc(C(=O)N4CCC(C(=O)NCc5ccccc5)CC4)c3CO2)cc1 (stereo not drawn)	i	i	-4%	10%	x	x	x
O=C(COc1ccc(F)cc1)Nc1cnc(-c2ccccc2)nc1	i	-1%	-1%	16%	x	x	x
Cc1cc(F)ccc1OC1(C(=O)O)CCN(c2ncnc3nc[nH]c23)CC1	i	5%	4%	i	10%	7%	3%
Cn1ncc2c(C(=O)NCCc3ccc(F)cc3)cc(-c3ccccc3F)nc21	x	-29%	x	u	x	x	x
COc1ccc(-c2nc(C(C)C)nc3c2CN([S+](=O)([O-])c2cccs2)CC3)cc1	i	u	6%	-23%	x	x	x

Assay outcomes as filed in PubChem.
